The whole screen tested about 340,000 compounds, of which about 1,000 (0.29%) were called active. No stated cut-off is given here; in the data, inconclusive means inhibition above about 29% without an active follow-up result; inactive means below that. The list is a sample of the results. Results with a measured potency or affinity are listed apart.
Target: Genome polyprotein (Dengue virus type 2 (strain 16681-PDK53)) (UniProt P29991)
Assay: flavivirus cap methylation enzyme inhibition – biochemical, confirmation dose response, primary screen (AID 588689)
Conditions: Dengue-2 NS5 methyltransferase capping enzyme assay, at 25 µM, stronger effect = higher value

Genome polyprotein (Dengue virus type 2 (strain 16681-PDK53)), sequence (P29991 whole entry, looked up): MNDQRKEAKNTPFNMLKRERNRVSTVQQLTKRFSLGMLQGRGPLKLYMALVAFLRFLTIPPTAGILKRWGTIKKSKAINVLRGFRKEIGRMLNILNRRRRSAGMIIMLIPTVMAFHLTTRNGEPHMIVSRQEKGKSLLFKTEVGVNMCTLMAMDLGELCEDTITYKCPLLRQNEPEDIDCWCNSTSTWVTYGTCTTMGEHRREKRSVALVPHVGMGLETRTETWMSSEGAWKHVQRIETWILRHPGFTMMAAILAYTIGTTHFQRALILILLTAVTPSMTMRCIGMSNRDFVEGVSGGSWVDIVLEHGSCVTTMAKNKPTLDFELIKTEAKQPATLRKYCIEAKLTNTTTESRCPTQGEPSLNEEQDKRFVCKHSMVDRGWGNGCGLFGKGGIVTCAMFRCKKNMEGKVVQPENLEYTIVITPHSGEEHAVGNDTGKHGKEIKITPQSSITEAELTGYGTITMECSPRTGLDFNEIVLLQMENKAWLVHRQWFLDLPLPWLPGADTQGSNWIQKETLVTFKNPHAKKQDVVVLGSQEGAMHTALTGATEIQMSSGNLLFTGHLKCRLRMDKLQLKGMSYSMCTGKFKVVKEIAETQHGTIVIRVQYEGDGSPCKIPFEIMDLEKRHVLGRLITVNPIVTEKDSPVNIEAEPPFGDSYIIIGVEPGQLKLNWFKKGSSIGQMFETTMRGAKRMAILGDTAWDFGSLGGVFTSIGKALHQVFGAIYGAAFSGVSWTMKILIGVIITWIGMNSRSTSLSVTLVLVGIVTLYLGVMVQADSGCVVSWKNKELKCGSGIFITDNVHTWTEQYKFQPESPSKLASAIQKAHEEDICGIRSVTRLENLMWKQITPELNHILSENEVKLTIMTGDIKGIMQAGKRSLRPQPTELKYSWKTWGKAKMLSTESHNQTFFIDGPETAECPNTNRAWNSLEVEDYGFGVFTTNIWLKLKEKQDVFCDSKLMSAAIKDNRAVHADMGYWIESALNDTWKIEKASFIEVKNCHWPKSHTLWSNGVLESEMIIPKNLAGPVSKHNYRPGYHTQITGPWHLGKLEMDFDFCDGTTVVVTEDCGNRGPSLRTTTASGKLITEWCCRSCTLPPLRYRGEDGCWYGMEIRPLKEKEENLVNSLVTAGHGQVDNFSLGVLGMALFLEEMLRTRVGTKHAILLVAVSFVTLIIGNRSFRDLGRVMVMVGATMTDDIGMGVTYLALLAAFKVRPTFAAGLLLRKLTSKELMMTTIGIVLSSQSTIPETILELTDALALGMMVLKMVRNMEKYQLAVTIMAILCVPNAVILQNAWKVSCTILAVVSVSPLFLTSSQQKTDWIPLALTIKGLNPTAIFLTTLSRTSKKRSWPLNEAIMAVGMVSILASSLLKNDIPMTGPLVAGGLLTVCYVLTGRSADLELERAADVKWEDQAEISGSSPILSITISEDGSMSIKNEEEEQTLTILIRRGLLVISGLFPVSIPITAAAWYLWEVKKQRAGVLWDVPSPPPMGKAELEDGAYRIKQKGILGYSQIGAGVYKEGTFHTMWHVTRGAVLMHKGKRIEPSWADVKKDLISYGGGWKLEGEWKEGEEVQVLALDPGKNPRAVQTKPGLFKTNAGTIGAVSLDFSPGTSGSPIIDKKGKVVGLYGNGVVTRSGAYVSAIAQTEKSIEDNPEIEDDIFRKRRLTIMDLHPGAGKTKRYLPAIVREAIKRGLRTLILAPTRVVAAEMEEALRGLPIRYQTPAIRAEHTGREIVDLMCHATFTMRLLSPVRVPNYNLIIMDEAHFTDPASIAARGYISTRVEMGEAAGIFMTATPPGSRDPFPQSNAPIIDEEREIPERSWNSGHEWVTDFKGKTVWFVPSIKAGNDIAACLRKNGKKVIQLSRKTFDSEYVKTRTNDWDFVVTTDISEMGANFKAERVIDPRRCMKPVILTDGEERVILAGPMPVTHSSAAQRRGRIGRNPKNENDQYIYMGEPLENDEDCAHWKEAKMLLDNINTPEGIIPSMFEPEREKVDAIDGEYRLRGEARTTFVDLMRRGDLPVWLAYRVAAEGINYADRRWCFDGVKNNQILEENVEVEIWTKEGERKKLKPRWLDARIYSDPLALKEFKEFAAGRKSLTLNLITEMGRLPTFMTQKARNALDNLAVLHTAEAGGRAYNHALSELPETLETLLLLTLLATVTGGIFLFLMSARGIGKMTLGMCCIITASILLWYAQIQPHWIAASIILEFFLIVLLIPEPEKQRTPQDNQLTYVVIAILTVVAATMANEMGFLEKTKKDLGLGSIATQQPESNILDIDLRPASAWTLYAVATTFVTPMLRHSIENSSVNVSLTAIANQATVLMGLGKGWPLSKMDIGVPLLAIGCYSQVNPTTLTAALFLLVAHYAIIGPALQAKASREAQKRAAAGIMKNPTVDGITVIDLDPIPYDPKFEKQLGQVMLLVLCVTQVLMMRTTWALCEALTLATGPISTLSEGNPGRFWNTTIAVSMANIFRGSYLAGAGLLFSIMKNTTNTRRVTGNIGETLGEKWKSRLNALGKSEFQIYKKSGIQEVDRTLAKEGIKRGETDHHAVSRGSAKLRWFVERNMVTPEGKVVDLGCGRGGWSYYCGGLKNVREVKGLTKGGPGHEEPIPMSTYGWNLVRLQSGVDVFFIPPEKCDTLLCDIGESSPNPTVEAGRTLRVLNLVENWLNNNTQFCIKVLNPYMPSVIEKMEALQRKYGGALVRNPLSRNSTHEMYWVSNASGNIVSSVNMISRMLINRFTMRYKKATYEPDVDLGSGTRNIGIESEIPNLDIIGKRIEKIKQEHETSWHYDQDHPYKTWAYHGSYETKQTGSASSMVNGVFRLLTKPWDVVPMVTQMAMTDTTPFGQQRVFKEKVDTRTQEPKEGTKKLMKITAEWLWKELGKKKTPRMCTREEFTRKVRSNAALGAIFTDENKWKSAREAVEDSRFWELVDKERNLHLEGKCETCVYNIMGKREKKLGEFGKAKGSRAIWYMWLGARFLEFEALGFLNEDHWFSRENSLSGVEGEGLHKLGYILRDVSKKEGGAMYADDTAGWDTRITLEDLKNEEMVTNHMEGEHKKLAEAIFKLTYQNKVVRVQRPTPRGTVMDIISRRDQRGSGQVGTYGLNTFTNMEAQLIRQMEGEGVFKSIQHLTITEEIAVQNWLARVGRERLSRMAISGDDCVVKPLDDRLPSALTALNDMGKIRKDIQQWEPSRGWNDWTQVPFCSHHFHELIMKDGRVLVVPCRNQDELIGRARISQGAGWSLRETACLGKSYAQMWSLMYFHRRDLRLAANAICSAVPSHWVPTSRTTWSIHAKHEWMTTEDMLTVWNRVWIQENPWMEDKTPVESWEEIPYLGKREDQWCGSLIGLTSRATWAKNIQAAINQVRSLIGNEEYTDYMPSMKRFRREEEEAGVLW

## COc1ccc(-n2cccc2C=O)cc1
  inhibition: -11.6% (inactive)

## CCOC(=O)CSc1nc(N)c(C#N)c(-c2ccc(OCC)cc2)c1C#N
  inhibition: -3.48% (inactive)

## COc1cc(/C=C2\C(C)=C(C#N)c3nc(N)c(C#N)c(C)c32)ccc1OCC(=O)O
  inhibition: -6.96% (inactive)

## Cc1cc2nc3s/c(=C/c4ccc(-c5ccccc5C(=O)O)o4)c(=O)n3c2cc1C
  inhibition: -33.6% (inactive)

## Cc1cc2nc(/C(C#N)=C\c3ccc(-c4ccccc4C(=O)O)o3)[nH]c2cc1C
  inhibition: -2.36% (inactive)

## O=C1OC(c2ccccc2)=CC1=Cc1ccccc1O
  inhibition: -6.29% (inactive)

## CC1CCCC(NC(=O)C2N(CCCN3CCCC3)C(=O)C3C(C(=O)Nc4ccc(Cl)cc4)C4C=CC32O4)C1C (centres undefined)
  inhibition: -9.14% (inactive)

## Cc1cc(C)cc(NC(=O)COC(=O)Cc2ccccc2F)c1
  inhibition: -2.95% (inactive)

## CS(=O)(=O)NCc1nnc(SCc2c(F)cccc2Cl)o1
  inhibition: -7.53% (inactive)

## C=CCn1c(SCC(=O)/C(C#N)=C(\C)N)nnc1C1CCCCC1
  inhibition: -2.77% (inactive)

## CCN(C[C@H]1N[C@@](C)(C(=O)OC)[C@H]2C(=O)N(C)C(=O)[C@@H]12)S(=O)(=O)c1ccc(OC(F)(F)F)cc1
  inhibition: -7.6% (inactive)
Measured here: pilot screen replicate inhibition
  inhibition: 0.305%

## O=C1/C(=C/c2ccccn2)SC(=S)N1NS(=O)(=O)c1ccccc1
  inhibition: 8.55% (inactive)

## Cc1ccc(S(=O)(=O)NN2C(=O)/C(=C/c3cccnc3)SC2=S)cc1
  inhibition: 14.3% (inactive)

## O=C1/C(=C/C=C/c2ccco2)SC(=S)N1NS(=O)(=O)c1ccccc1
  inhibition: 64.5% (inactive)

## O=C1/C(=C\c2ccc(Br)cc2)SC(=S)N1NS(=O)(=O)c1ccccc1
  inhibition: -8.31% (inactive)

## CC(=O)N1C(=O)/C(=C2\SC(=S)N(NS(=O)(=O)c3ccc(C)cc3)C2=O)c2ccccc21
  inhibition: 5.31% (inactive)

## Cc1ccc(S(=O)(=O)NN2C(=O)/C(=C/c3ccc(F)cc3)SC2=S)cc1
  inhibition: 9.54% (inactive)

## O=S(=O)(NCc1nc2ccccc2[nH]1)c1ccccc1
  inhibition: -2.6% (inactive)

## O=C(NC1CC1)C1=C[C@@H](c2csc3ccccc23)C[C@@H](OCc2ccc(CO)cc2)O1
  inhibition: -6.54% (inactive)

## O=C(COC(=O)C1CC2CCCC(C1)C2=O)Nc1nc(-c2ccc(F)c(F)c2)cs1 (centres undefined)
  inhibition: 11% (inactive)

## CN(C)C(=O)c1ccc(NC(=O)c2cccc(S(=O)(=O)N3CCCc4ccccc43)c2)cc1
  inhibition: 4.32% (inactive)

## CC(NC(=O)c1cccnc1)C(c1cccs1)N1CCOCC1 (centres undefined)
  inhibition: 0% (inactive)

## CSc1cccc(NC(=O)C2CCN(S(=O)(=O)c3cnc[nH]3)CC2)c1
  inhibition: -4.39% (inactive)

Source: PubChem BioAssay AID588689 (Southern Research Specialized Biocontainment Screening …, 2011)
